Assays:
Experiment in all cases: log2 ratio of Biotin-Ahx-Ub-VS probe labelling (fragment/DMSO); higher = less target engagement (more negative = stronger competition), active = hit call of the paper (q ≤ 0.05, log2 ratio ≤ -1)
Conditions in all cases: compound concentration: 200 uM; treatment time: 3 h
[1] = target: USP34 (UniProt Q70CQ2)
Summary of the method: (§1)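 Values give the average log2 ratio of fragment to vehicle, assessed by unpaired t-test on global-median-normalised Spectronaut label-free quantities. Proteins needed ≥2 unique peptides. HEK293T lysate (495 µg per sample) was treated in triplicate with fragment at 200 µM or vehicle for 3 h and then with Biotin-Ahx-Ub-VS at 0.5 µM final for 1 h. Labelled DUBs were NeutrAvidin-enriched, digested and run by diaPASEF LC-MS/MS.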

[2] = target: T1, USP36 (UniProt Q9P275)
T1 sequence (whole entry): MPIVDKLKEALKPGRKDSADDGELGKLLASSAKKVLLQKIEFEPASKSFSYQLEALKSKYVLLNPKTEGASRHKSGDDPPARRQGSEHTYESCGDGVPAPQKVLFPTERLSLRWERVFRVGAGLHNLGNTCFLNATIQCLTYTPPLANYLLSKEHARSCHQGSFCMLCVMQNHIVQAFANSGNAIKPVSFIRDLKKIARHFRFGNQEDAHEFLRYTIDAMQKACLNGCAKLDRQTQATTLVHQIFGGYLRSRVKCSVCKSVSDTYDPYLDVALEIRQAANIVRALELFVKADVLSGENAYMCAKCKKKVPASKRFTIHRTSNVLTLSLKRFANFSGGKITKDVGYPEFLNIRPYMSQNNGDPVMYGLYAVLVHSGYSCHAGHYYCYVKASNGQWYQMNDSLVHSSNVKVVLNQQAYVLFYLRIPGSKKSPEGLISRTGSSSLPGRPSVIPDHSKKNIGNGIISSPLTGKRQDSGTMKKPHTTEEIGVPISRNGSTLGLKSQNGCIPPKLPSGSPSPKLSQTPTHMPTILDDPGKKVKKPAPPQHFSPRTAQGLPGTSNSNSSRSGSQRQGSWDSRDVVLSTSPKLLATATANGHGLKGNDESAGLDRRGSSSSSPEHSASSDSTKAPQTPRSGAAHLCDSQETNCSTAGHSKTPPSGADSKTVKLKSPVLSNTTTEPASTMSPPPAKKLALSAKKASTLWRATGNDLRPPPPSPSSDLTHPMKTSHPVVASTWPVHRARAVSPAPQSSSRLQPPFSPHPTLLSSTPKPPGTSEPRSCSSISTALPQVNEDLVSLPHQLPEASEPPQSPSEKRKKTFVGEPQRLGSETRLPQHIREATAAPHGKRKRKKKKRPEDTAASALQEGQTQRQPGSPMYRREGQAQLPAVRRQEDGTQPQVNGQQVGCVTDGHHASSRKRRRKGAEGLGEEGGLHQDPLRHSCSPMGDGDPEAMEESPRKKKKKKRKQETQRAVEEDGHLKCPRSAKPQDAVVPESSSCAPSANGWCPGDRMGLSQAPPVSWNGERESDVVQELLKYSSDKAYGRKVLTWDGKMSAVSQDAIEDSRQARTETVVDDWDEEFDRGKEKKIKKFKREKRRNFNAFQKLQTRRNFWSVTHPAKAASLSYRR
Summary of the method: as §1

[3] = target: T2, USP38 (UniProt Q8NB14)
T2 sequence (whole entry): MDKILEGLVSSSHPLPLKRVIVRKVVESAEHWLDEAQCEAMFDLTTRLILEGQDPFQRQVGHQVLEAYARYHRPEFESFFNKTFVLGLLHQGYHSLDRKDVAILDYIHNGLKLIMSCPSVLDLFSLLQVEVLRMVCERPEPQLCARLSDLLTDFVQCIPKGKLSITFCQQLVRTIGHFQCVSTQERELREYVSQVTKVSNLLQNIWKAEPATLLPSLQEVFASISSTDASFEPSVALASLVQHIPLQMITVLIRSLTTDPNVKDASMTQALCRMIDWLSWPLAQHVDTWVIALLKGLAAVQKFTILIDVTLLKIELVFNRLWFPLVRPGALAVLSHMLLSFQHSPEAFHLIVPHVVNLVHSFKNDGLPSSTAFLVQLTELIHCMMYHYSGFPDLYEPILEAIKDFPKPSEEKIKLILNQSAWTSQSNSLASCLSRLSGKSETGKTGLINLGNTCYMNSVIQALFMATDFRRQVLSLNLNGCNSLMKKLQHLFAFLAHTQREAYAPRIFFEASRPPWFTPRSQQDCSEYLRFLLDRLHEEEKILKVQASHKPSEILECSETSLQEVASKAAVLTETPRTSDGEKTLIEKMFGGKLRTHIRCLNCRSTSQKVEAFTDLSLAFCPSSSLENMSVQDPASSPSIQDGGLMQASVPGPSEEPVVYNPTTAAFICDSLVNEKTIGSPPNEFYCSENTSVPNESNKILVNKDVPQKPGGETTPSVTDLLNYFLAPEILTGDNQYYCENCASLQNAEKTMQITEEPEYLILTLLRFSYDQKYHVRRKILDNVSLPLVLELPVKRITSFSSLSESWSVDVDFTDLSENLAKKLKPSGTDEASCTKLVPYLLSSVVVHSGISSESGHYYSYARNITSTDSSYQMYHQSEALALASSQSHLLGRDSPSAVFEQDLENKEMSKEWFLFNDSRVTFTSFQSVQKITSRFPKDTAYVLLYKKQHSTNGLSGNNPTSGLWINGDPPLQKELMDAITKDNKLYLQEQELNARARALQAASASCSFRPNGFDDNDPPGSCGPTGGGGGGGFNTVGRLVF
Summary of the method: as §1

[4] = target: T3, USP39 (UniProt Q53GS9)
T3 sequence (whole entry): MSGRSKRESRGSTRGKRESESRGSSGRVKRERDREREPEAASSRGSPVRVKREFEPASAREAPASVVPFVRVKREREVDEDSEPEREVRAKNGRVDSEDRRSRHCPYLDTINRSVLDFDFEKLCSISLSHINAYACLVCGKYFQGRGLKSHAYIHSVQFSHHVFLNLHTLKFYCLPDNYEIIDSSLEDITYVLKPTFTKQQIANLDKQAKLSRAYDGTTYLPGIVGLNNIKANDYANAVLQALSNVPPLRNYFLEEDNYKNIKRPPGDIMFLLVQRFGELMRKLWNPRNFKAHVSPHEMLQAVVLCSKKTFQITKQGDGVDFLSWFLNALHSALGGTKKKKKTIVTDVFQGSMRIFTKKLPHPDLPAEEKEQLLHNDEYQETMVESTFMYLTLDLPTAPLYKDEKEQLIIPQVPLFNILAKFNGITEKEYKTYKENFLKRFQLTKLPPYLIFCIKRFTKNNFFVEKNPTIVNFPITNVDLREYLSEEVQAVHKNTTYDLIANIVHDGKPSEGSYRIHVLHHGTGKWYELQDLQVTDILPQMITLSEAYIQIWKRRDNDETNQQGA
Summary of the method: as §1

[5] = target: T4, USP4 (UniProt Q13107)
T4 sequence (whole entry): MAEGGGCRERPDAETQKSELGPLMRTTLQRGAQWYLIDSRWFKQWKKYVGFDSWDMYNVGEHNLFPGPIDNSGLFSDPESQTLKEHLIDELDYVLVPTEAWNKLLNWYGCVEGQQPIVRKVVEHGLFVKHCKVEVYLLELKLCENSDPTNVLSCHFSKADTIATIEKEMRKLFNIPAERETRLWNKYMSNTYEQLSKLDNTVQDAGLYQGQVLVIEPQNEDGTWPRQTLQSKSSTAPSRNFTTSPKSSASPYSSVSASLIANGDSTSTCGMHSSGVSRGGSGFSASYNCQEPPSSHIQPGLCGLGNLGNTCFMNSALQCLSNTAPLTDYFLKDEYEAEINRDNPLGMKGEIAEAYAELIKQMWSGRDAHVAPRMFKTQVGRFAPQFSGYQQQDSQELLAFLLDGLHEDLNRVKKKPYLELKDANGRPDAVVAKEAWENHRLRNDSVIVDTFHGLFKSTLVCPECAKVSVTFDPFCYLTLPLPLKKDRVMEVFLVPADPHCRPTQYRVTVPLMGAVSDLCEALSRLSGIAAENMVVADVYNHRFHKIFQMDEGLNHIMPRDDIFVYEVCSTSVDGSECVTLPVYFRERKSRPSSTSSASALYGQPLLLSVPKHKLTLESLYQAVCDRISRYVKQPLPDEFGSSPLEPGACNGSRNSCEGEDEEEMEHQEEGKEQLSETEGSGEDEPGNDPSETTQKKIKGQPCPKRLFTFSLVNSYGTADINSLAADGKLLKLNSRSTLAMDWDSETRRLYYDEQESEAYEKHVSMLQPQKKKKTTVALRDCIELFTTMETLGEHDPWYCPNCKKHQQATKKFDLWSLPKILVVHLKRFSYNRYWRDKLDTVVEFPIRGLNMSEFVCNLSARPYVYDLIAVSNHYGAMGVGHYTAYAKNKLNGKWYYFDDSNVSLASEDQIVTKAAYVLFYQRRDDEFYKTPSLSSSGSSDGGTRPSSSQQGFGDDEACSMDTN
Summary of the method: as §1

Measured: log2 ratio of Biotin-Ahx-Ub-VS probe labelling

Sequence of USP34 (Q70CQ2 whole entry, the tested form may be a part): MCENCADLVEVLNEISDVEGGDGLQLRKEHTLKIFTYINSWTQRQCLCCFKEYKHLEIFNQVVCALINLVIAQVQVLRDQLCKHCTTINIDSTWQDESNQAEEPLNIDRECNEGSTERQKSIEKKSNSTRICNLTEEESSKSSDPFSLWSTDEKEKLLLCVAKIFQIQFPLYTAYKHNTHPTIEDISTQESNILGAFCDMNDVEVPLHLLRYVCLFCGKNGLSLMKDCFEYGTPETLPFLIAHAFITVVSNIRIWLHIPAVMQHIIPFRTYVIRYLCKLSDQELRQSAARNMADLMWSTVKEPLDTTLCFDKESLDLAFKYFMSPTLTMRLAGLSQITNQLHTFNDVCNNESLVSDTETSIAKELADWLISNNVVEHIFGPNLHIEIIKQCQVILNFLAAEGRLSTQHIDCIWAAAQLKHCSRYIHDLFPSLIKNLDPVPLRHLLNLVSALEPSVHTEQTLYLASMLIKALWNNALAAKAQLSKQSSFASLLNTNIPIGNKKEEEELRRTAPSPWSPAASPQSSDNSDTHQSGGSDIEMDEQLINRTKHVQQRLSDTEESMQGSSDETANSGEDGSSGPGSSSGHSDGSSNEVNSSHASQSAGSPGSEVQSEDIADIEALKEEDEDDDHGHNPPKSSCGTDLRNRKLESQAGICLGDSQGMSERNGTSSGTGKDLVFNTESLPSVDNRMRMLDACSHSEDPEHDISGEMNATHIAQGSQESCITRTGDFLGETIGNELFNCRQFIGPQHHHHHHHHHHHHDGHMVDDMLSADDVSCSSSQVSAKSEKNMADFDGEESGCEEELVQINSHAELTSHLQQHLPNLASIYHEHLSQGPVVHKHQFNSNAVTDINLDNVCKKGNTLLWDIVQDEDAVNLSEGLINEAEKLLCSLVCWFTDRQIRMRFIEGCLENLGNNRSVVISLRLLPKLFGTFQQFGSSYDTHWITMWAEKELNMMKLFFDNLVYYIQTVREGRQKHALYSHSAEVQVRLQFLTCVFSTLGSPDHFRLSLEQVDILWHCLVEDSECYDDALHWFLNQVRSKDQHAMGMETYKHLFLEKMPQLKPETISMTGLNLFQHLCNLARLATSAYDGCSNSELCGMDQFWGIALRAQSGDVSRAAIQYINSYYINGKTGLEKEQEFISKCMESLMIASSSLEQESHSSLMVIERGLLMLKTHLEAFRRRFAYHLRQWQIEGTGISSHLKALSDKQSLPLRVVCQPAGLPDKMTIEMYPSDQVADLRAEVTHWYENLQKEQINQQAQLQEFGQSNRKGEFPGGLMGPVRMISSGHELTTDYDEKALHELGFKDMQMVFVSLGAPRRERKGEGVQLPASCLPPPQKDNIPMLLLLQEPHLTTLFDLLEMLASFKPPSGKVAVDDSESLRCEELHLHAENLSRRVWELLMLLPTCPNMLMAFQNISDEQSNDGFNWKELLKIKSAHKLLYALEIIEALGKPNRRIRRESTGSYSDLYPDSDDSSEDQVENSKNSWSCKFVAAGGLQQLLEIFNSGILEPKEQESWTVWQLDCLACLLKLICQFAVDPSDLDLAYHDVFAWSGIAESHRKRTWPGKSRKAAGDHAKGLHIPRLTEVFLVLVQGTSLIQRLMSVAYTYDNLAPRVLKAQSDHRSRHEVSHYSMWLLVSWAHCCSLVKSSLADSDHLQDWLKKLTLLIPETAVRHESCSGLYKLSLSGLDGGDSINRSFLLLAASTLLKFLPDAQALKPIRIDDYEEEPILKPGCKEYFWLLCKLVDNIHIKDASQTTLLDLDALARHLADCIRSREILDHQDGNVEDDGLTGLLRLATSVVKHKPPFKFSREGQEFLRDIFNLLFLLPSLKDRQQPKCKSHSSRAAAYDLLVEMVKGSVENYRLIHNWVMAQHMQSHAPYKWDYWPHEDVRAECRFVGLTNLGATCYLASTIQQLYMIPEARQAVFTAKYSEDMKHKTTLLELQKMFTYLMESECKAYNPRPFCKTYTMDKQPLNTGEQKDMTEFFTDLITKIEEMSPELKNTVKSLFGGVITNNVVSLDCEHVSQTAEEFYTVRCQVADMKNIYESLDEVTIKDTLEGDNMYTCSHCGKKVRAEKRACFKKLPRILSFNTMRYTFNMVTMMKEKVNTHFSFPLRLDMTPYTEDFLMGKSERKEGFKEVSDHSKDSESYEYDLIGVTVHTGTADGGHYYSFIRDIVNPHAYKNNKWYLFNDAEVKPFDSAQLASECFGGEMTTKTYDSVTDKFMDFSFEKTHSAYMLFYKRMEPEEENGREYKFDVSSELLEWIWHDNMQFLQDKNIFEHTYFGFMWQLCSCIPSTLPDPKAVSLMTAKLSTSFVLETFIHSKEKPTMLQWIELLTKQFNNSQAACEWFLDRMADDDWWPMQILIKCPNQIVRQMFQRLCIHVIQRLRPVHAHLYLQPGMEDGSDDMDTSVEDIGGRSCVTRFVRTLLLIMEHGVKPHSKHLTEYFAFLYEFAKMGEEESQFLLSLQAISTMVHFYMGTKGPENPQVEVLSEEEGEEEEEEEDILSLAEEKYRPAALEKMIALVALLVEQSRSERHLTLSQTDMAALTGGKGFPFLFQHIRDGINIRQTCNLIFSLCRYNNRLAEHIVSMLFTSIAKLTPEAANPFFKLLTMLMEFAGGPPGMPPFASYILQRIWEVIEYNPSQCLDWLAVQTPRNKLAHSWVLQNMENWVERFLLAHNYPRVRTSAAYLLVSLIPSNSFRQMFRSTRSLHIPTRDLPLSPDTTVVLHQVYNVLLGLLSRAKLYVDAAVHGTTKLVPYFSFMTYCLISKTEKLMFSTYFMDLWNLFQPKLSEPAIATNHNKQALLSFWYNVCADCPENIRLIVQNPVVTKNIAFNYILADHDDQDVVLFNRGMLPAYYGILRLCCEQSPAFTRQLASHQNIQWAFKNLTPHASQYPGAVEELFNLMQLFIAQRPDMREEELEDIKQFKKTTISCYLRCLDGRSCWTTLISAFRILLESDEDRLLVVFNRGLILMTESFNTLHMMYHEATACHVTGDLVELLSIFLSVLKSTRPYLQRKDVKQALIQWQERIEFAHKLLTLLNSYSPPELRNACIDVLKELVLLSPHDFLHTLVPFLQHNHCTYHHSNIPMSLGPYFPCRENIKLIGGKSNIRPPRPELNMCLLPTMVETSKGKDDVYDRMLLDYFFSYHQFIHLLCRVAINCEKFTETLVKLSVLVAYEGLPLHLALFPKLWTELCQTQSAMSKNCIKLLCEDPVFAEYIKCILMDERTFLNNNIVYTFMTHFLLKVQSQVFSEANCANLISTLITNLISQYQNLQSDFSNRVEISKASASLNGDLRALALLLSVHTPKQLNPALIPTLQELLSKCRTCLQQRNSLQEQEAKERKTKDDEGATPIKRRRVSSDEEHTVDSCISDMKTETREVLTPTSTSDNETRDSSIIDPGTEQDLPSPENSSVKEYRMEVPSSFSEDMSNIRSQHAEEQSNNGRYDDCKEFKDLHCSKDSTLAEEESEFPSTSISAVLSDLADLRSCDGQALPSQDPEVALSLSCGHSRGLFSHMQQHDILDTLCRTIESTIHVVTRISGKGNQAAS

O=C(CCl)N1CCC(C(=O)N2CCCC2)CC1
inactive: [1] -0.0649 | [2] -0.172 | [3] -0.135 | [4] -0.453 | [5] -0.208
